Shown are actives, neighbours in structure and some others; about 8.8% of the full set was active somewhere.
HT1080 IDH1KD tx – toxicity to HT-1080 IDH1 knockdown cells (counter line); 360,000 tested, 2% active; AID 686971; Potency, µM (top dose mostly 46.1 µM), actives largely listed as cytotoxic; HT-1080 IDH1 knockdown viability, ATP luminescence, 48 h
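Knockdown cells (IDH1KD HT-1080) received compounds 2 h after plating at 750 cells/well and were kept 48 h at 37 °C in 5% FBS RPMI. A CellTiter-Glo luminescence read gave % activity for curve fitting.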
KB-3-1 tox – KB-3-1 parental cell cytotoxicity; 400,000 tested, 1.4% active; KB-3-1 viability, CellTiter-Glo ATP luminescence, 72 h; Potency, µM (top dose mostly 46.1 µM), hits mostly cytotoxic; AID 1347075; further: nearly all actives have a fitted effect of over 60% in size
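Luminescent ATP read-out (CellTiter-Glo) measures survival of drug-naive KB-3-1 cells after 72 h compound exposure at 37 °C. Titration series was screened from lowest to highest concentration, with DMSO vehicle plates as background controls.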
IL-1B inflam inh – blocks inflammasome-driven IL-1 beta release; AID 743279; activity change, % at 57.5 µM; THP-1 LPS/ATP IL-1B secretion, AlphaLISA, 16 h; stronger effect = lower value; 360,000 tested, 4.7% active; in the data active means activity change below about -50%; inconclusive means mostly about -30% to -49%
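Secreted IL-1B measured by AlphaLISA bead assay after 16 h compound exposure of THP-1 cells; compounds (final up to 57.5 uM) added 1 h before LPS (250 ng/mL) and ATP (1.25 mM) stimulation; lower signal means less secretion.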
KB-V1 cytotox – kills drug-selected multidrug resistant KB-V1 cells; KB-V1 MDR cells viability, CellTiter-Glo, 72 h; Potency, µM (titrated, usually from 46.1 µM), actives largely listed as cytotoxic; 400,000 tested, 3.4% active; further: nearly all actives have a fitted effect of over 60% in size
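Potencies derive from concentration-effect curves fitted to normalized luminescence (CellTiter-Glo) of KB-V1 cells treated for 72 h at 37 degrees C in phenol-red-free DMEM containing 10% FBS.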
HT1080NT lethal – kills 2HG-producing HT-1080-NT fibrosarcoma cells; Potency, µM (doses to about 46.1 µM), hits mostly cytotoxic; AID 686970; 360,000 tested, 1.6% active; HT-1080-NT fibrosarcoma viability, CellTiter-Glo ATP luminescence, 48 h;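 further: NT is the 2HG producing partner of a matched IDH1 knockdown line; nearly all actives have a fitted effect of over 55% in size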
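HT-1080-NT; 750 cells/well; 5% FBS RPMI; 48 h compound, 37 degrees C; CellTiter-Glo luminescence; curve fitting and curve-class assignment.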
A number is an active result; i = inactive; ? = inconclusive; nt = no result shown. Unless noted, the call rests on the fitted dose curve; in most records, active means well fitted curve in the direction sought with a large enough effect; inconclusive means small, poorly fitted or top-dose-only effect, or another doubt; inactive means no such curve, though single readings can be large; an effect the other way counts as inactive or inconclusive.

SMILES	HT1080 IDH1KD tx	KB-3-1 tox	IL-1B inflam inh	KB-V1 cytotox	HT1080NT lethal
Cc1ccc(C(=O)Nc2nc(C)c(C(=O)Nc3ccc4c(c3)CCC4)s2)cc1	4.1µM	21µM	i	2.9µM	2.3µM
COc1cccc(CNC(=O)c2ccc(C)c(S(=O)(=O)N3CCOCC3)c2)c1	i	i	i	i	i
COc1cc(OC)c(NC(=O)C2=C(C)C(=O)OC23CCCCCC3)cc1Cl	nt	i	nt	i	nt
CCOC(=O)c1sc(NC(=O)CN(CC(C)C)CC(C)C)c(C(=O)OCC)c1C	i	?	i	20.6µM	i
O=c1c(Cc2ccc(Cl)cc2Cl)c(O)ccn1CC(F)(F)F	i	i	i	i	i
COc1ccc(C(=O)C2CCCN(Cc3cccn3-c3ccc(Cl)cn3)C2)c(OC)c1 (stereo not given)	18µM	?	nt	12µM	16µM
Cc1c(C(=O)OCCOc2ccccc2)[nH]c2c1C(=O)CCC2	i	i	?	12µM	i
CC1(C(=O)Nc2cccc(NS(C)(=O)=O)c2)Cc2c(-c3ccc(C(N)=O)cc3)ccnc2O1 (stereo not given)	i	i	i	i	i
CCOc1ccc(S(=O)(=O)N2CCCCC2)cc1NC(=O)Cc1ccc(OC)cc1	i	i	i	?	i
O=C(NC(c1ccccc1)c1ccccc1)c1ccc(=O)[nH]n1	i	i	i	i	i
CC1(c2ccc3c(c2)OCO3)NC(=O)N(CC(=O)Nc2ccccc2[N+](=O)[O-])C1=O (stereo not given)	i	i	i	14.6µM	i
O=C(NCc1cccs1)C1C(=O)Nc2ccccc2C(=O)N1C1CCCC1 (stereo not given)	i	i	i	i	i
CCc1nc2ccc(C(=O)NCc3ccc4c(c3)OCO4)cn2c1N(CCC(C)C)CCN(C)C	?	i	i	?	21µM
O=S(=O)(NCc1ccc(F)cc1)c1ccc(Br)cc1Br	i	i	i	?	i
CCc1nc2ccc(C(=O)NCc3ccc4c(c3)OCO4)cn2c1N(CC)Cc1cccc(Br)c1	i	?	?	?	?
CC(C)(C)C(=O)CN1C(=O)NC(C)(Cc2ccc3c(c2)OCO3)C1=O (stereo not given)	i	i	i	i	i
CN(C)c1cccc(/C=C(\C#N)c2ccccc2)c1	3.26µM	5.8µM	i	?	?
CN(CC(=O)Nc1ccc(Cl)c(Cl)c1)C1CCCCC1	i	i	i	i	i
COc1ccc(NC(=O)c2oc3ccccc3c2NC(=O)C23CC4CC(CC(C4)C2)C3)c(OC)c1	nt	23µM	nt	i	nt
O=C(Nc1ccccc1)Nc1ccc(C(=O)N2CCCC2)cc1	12µM	?	?	?	?
Cc1ccc(C)n1-c1ccc(N2CCOCC2)c([N+](=O)[O-])c1	?	?	-67.8	i	i
COc1ccc(C(=O)CC(=O)c2ccccc2O)cc1	?	i	i	i	?
CCCC(=O)Nc1ccc2oc(-c3ccc(OC)c(Br)c3)nc2c1	?	i	i	2.6µM	?
N#Cc1c(N)n(CCNC(=O)c2ccc(Cl)cc2)c2nc3ccccc3nc12	i	i	-58.0	i	i
C/C(N)=C(/C#N)C(=O)COC(=O)c1cccc(O)c1	i	i	-54.1	i	i
SMILES	HT1080 IDH1KD tx	KB-3-1 tox	IL-1B inflam inh	KB-V1 cytotox	HT1080NT lethal
COc1ccc(CNC(=O)Cn2ncc3c(=O)oc4ccccc4c32)c(OC)c1	nt	i	nt	i	nt
Cc1cc(C)nc(NC2=NCC(=O)N2c2ccccc2)n1	i	i	i	i	i
Cc1ccc(NC(=O)CCN2CCN(C/C=C/c3ccccc3)CC2)cc1	i	i	?	i	i
O=c1c2ccccc2nc(-c2ccc(Cl)cc2)n1CCCCOc1ccc(F)cc1	nt	i	nt	i	nt
CC(=O)NC(Cc1c(F)c(F)c(F)c(F)c1F)C(=O)NCC(N)C(=O)c1ccccc1 (stereo not given)	i	nt	nt	nt	i
COc1ccc(-n2c(=O)c3ccccc3n(Cc3cccc(C)c3)c2=O)cc1OC	i	i	i	i	i
Cc1ccc(C(=O)NCC(=O)OCc2cc(=O)n3c(C)csc3n2)cc1	nt	i	nt	i	nt
CCC(C)NCCCCOc1ccc(C)cc1[N+](=O)[O-] (stereo not given)	i	i	i	?	i
COc1ccc(CCC(C)NCc2ccccc2OC)cc1 (stereo not given)	i	i	-82	i	i
Cc1cc(C)c(NC(=O)c2cc(CN3CCOCC3)on2)c(C)c1	nt	i	nt	i	nt
CCC(NC(=O)c1ccc([N+](=O)[O-])cc1[N+](=O)[O-])c1ccccc1 (stereo not given)	i	i	i	i	i
Cc1ccc(CN2CCN(CC(=O)NCCCN3CCN(c4ccc(F)cc4)CC3)C2=O)cc1	?	16µM	?	i	i
